We go through 10 molecules from PubChem BioAssay (Tox21).

Test [1] is described as follows: qHTS assay for small molecule agonists of the p53 signaling pathway (AID 651631; calls by dose curve; note: nearly all actives have a fitted effect of over 15% in size). Summed up: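 We treat p53RE-bla HCT-116 cells with compounds for 16 h at 37 °C, add LiveBLAzer B/G FRET substrate for 2 h at room temperature, and measure fluorescence intensity.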
The nature of test [2]: qHTS assay for small molecule agonists of the p53 signaling pathway - cell viability (AID 651633; calls by dose curve;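 note: p53RE-bla HCT reporter cells with a stable beta-lactamase p53 reporter; nearly all actives have a fitted effect of over 30% in size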). Summed up: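 Viability counter-read: CellTiter-Glo luminescence (30 min, room temperature) in the same p53RE-bla plates. These plates had been exposed to compounds for 16 h at 37 C.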
Background: qHTS replaces the single test concentration by a dilution series.

Test [3] is described as follows: qHTS assay for small molecule disruptors of the mitochondrial membrane potential - cell viability (AID 720634; calls by dose curve; note: nearly all actives have a fitted effect of over 20% in size; note: potency is the fitted concentration of half-maximal effect). A digest of the protocol:
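HepG2, 1 hr compound, 37 C. ATP luminescence via CellTiter-Glo, 30 min RT, same well as m-MPI.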

Test [4] in a line: qHTS assay to test for compound auto fluorescence at 535 nm (green) in HepG2 cells (AID 720675).
Test [5] in a line: qHTS assay to test for compound auto fluorescence at 460 nm (blue) in HEK293 cells (AID 720678). A digest of the protocol:
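Blue read-out at excitation 405 nm and emission 460 nm follows overnight compound exposure of HEK293 cells at 37C in 5% CO2. Activity is given as auto fluorescence equivalency to triamterene.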

A short description of test [6]: qHTS assay to test for compound auto fluorescence at 590 nm (red) in HEK293 cells (AID 720679). Summed up: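 Red channel, Ex/Em 540/590nm; signal expressed as equivalency to Rose Bengal sodium. HEK293, 2,000 cells/well, 10% dialyzed FBS; 23 nL compound pinned after 4-5 hr attachment; overnight 37C/5% CO2 before reading.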
Test [7] in a line: qHTS assay to test for compound auto fluorescence at 535 nm (green) in HEK293 cells (AID 720680).
A short description of test [8]: qHTS assay to test for compound auto fluorescence at 460 nm (blue) in HEK293 cell free culture (AID 720681). Summed up:
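Blue fluorescence (Ex 405/Em 460 nm, triamterene-equivalent) was read immediately after pin transfer of compound or DMSO into medium (DMEM, 10% FBS) without cells.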

The nature of test [9]: qHTS assay to test for compound auto fluorescence at 535 nm (green) in HEK293 cell free culture (AID 720682). A digest of the protocol: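 Green-channel intensity (Ex/Em 485/535 nm) was recorded from compound-treated wells containing only DMEM with 10% FBS. Fluorescein provided the equivalency standard.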
Test [10] in a line: qHTS assay to test for compound auto fluorescence at 590 nm (red) in HEK293 cell free culture (AID 720683). A digest of the protocol:
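Red-channel autofluorescence of compounds in culture medium (DMEM, 10% FBS), no cells, measured at 540/590 nm. Rose Bengal sodium is the reference fluorophore for equivalence.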

The nature of test [11]: qHTS assay to test for compound auto fluorescence at 590 nm (red) in HepG2 cell free culture (AID 720684). A digest of the protocol:
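Plate contents were MEM with 10% FBS plus test compound or DMSO, no cells. Fluorescence was recorded with 540 nm excitation and 590 nm emission.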

Test [12] is described as follows: qHTS assay to test for compound auto fluorescence at 460 nm (blue) in HepG2 cell free culture (AID 720685). A digest of the protocol:
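Compound (23 nL) or DMSO pinned into cell-free MEM with 10% FBS; blue fluorescence read at 405/460 nm excitation/emission, expressed as auto-fluorescence equivalency to triamterene.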

Test [13] in a line: qHTS assay to test for compound auto fluorescence at 535 nm (green) in HepG2 cell free culture (AID 720686).
Test [14] in a line: qHTS assay to test for compound auto fluorescence at 460 nm (blue) in HepG2 cells (AID 720687). A digest of the protocol:
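Blue-channel autofluorescence (Ex/Em 405/460 nm, triamterene-equivalent) was measured after 1 hr compound exposure at 37 C, 5% CO2. Cells were HepG2, plated overnight at 37 C in MEM plus 10% FBS.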

In test [15] the target is Glucocorticoid receptor (Homo sapiens) (UniProt P04150). The test can be described thus: qHTS assay to identify small molecule agonists of the glucocorticoid receptor (GR) signaling pathway (AID 720691; active = well fitted activation curve with a large enough effect in the signal ratio in the repeat runs, not every such curve was filed as active; the % refers to the signal ratio). As to conditions: GR-bla HeLa, beta-lactamase reporter ratio, 18 h; activation: at 62.4 µM (top of the series). Summed up:
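qHTS in GR-bla HeLa cells: 4 h settling at 37 C/5% CO2, 18 h compound incubation at 37 C, 2 h LiveBLAzer B/G FRET substrate at room temperature, fluorescence intensity measured.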

For test [16] the target is unchanged. The test can be described thus: qHTS assay to identify small molecule antagonists of the glucocorticoid receptor (GR) signaling pathway (AID 720692; active = well fitted inhibition curve with a large enough effect in the signal ratio in the repeat runs, not every such curve was filed as active; the % refers to the signal ratio). A digest of the protocol: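 Inhibition of glucocorticoid signalling is measured in HeLa cells with a GRE-controlled beta-lactamase reporter; cells are co-treated with compound and 5 nM dexamethasone (final) for 18 h before FRET substrate readout.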

The nature of test [17]: qHTS assay for small molecules that induce genotoxicity in human embryonic kidney cells expressing luciferase-tagged ATAD5 (AID 651632). Note: nearly all actives have a fitted effect of over 15% in size. Summed up:
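Luminescent reporter readout, HEK293T ATAD5-luc line: 16 hr drug exposure (37C, 5% CO2) followed by Amplite, 30 min RT.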

Test [18] can be described thus: qHTS assay for small molecule disruptors of the mitochondrial membrane potential (AID 720635). Note: potency is the fitted concentration of half-maximal effect. Summed up: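 Mitochondrial membrane potential tracked with Mito-MPS dye, red aggregates (ex 540/em 590 nm) against green monomers (ex 490/em 535 nm). Compound treatment 1 hr at 37C, dye 30 min in HepG2.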
Test [19] is described as follows: qHTS assay for small molecules that induce genotoxicity in human embryonic kidney cells expressing luciferase-tagged ATAD5 - cell viability (AID 651634; calls by dose curve; note: nearly all actives have a fitted effect of over 25% in size). Summed up: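 Viability read: CellTiter-Fluor fluorescence, 30 min at 37C. Cells: HEK293T, luciferase-tagged ATAD5. Exposure: 15.5 hr, 37C, 5% CO2, compound or DMSO vehicle.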
Test [20] in a line: qHTS assay to test for compound auto fluorescence at 590 nm (red) in HepG2 cells (AID 720674). A digest of the protocol:
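Red autofluorescence (Ex/Em 540/590 nm, Rose Bengal sodium equivalents) was measured in HepG2 cells, 2,000 per well in MEM plus 10% FBS, plated overnight at 37 C. Readings were taken 1 hr after adding 23 nL compound or DMSO, at 37 C and 5% CO2.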

Unmarked numbers belong to inactive results. Records with an inconclusive call do not appear. Calls of active or inactive are those of the source. Unless noted, calls come from the whole dose curve; as a rule, active = well fitted curve in the direction sought with a large enough effect in the repeat runs; inconclusive = weak or mixed curves; inactive = no such curve, though single readings can be large; an effect the other way counts as inactive or inconclusive.

Sequence of Glucocorticoid receptor (Homo sapiens) (P04150 whole entry, looked up): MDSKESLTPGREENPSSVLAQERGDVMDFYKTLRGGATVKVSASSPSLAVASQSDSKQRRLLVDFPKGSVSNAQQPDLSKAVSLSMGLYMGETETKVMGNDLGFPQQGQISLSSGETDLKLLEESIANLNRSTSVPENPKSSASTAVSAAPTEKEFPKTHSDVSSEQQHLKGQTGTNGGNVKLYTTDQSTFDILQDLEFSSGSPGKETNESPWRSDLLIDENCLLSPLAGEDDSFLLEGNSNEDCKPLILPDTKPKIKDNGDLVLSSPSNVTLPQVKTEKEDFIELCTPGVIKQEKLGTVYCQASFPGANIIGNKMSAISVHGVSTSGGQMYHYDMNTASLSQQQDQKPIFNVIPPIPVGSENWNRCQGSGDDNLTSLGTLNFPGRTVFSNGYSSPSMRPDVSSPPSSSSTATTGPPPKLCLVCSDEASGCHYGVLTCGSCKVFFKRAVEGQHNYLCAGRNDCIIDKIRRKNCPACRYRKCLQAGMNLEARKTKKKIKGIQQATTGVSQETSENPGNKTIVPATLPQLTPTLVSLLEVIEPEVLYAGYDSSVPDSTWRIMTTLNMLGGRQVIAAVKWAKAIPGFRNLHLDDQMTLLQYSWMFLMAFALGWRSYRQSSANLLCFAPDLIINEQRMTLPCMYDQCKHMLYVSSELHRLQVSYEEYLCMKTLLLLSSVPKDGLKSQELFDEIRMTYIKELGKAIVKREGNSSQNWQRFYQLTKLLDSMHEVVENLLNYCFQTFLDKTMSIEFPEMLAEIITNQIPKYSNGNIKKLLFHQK

`CCCCC(CC)COC(=O)CCCCC(=O)OCC(CC)CCCC` (centres undefined): the Potency entry in test [1], in test [2], in test [3], in [15] and in test [16] was “inactive” each time. In addition, the molecule was called inactive in test [4], in test [5], in [6], in test [7], in [8] and in test [9]. The molecule was called inactive in [10], in test [11], in test [12], in test [13] and in test [14].
With `O=C(O)c1cc(C(=O)O)cc(S(=O)(=O)O)c1`, the molecule was called inactive in test [17], in test [4], in [5], in [6], in test [8] and in test [9]. Further, the result in [10], in test [11], in test [13] and in test [14] was inactive. Further, the Potency result in test [2], in test [3], in test [18], in test [15] and in test [16] was “inactive” each time.
For `Cc1ccc2oc(=O)ccc2c1`, the Potency result in [2], in [19], in [3], in test [18], in test [15] and in test [16] was “inactive” throughout. Further, the molecule was called inactive in test [20], in [4], in test [5], in test [6], in test [8] and in test [9]. Further, the molecule was called inactive in [10], in test [11], in [12], in test [13] and in [14].
As to `O=C(Oc1ccccc1)c1ccccc1`, the call in test [17], in [4], in [5], in [6], in test [7] and in [9] was inactive. For the same molecule, the call in test [10], in [11], in [12], in test [13] and in test [14] was inactive. For the same molecule, the Potency result in [2], in test [3] and in test [18] was “inactive” in each case.
With `CCCCC(CC)COC(=O)C(C#N)=C(c1ccccc1)c1ccccc1` (centres undefined), the Potency entry in [2], in test [15] and in test [16] was “inactive” in each case. Moreover, the values for the Potency in test [3] and in test [18] were 15.4 µM (active) and 27.3 µM (active), respectively. Besides, the outcome in test [20], in test [4], in test [5], in test [6], in test [7] and in test [8] was inactive. In addition, the result in test [9], in test [11], in test [12], in test [13] and in test [14] was inactive.
As to `NNc1nncc2ccccc12`, the Potency result in test [1], in test [2], in test [3], in test [15] and in test [16] was “inactive” throughout. Further, the molecule was called inactive in [20], in [4], in [5], in [6], in test [7] and in test [9]. The call in test [11], in test [13] and in test [14] was inactive.
As for `OCC(CO)(CBr)CBr`, the Potency entry in test [2], in [19], in test [3], in [18], in test [15] and in test [16] was “inactive” in each case. Also, the molecule was classed as inactive in test [20], in test [4], in test [5], in test [6], in test [8] and in test [9]. In addition, the molecule was called inactive in [10], in test [11], in test [13] and in test [14].
Regarding `CCN(CC)CCCC(C)Nc1ccnc2cc(Cl)ccc12` (centres undefined), the outcome in test [20], in test [4], in [5], in [6], in test [8] and in [9] was inactive. Besides, the molecule was called inactive in [10], in test [11], in test [12], in test [13] and in test [14]. Moreover, the Potency entry in [15] and in test [16] was “inactive” each time.
Take `CC1=CCC2CC1C2(C)C` (centres undefined): the outcome in test [17], in [4], in [5], in test [6], in [8] and in [9] was inactive. The call in test [10], in test [11], in test [13] and in [14] was inactive. Moreover, in test [2], the Potency result is “inactive”.
Turning to `CCc1ccc(CCOc2ccc(CC3SC(=O)NC3=O)cc2)nc1` (centres undefined), the call in [17], in [20], in test [4], in [5], in test [6] and in test [7] was inactive. Moreover, the molecule was called inactive in [8], in test [9], in [10], in test [11], in test [12] and in [13]. For the same molecule, the molecule was called inactive in [14]. Also, the Potency result in [2], in test [19], in [3] and in test [15] was “inactive” in each case.
